# Laboratory results taken from PubChem BioAssay AID1511 (Johns Hopkins Ion Channel Center, 2009).
# Among all 310,000 compounds or so, about 1,600 (0.52%) were called active. The entries come from a sample that favours actives as a whole. A number with no mark means an inactive call.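 Rule for the calls: active = activation above the mean of controls blocked by dofetilide plus 5 SD; inactive = the rest.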
# Target: Voltage-gated inwardly rectifying potassium channel KCNH2 (Homo sapiens) (UniProt Q12809)
# Test: hERG rescue from dofetilide block, primary screen, cell-based, CHO-hERG, FluxOR thallium flux, dofetilide IC70 (AID 1511);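 note: thallium influx through hERG after potassium depolarization seen as dye fluorescence rise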
# Details: dofetilide IC70 present, at 10 µM, stronger effect = higher value
# Chain of Voltage-gated inwardly rectifying potassium channel KCNH2 (Homo sapiens) (Q12809 whole entry, looked up): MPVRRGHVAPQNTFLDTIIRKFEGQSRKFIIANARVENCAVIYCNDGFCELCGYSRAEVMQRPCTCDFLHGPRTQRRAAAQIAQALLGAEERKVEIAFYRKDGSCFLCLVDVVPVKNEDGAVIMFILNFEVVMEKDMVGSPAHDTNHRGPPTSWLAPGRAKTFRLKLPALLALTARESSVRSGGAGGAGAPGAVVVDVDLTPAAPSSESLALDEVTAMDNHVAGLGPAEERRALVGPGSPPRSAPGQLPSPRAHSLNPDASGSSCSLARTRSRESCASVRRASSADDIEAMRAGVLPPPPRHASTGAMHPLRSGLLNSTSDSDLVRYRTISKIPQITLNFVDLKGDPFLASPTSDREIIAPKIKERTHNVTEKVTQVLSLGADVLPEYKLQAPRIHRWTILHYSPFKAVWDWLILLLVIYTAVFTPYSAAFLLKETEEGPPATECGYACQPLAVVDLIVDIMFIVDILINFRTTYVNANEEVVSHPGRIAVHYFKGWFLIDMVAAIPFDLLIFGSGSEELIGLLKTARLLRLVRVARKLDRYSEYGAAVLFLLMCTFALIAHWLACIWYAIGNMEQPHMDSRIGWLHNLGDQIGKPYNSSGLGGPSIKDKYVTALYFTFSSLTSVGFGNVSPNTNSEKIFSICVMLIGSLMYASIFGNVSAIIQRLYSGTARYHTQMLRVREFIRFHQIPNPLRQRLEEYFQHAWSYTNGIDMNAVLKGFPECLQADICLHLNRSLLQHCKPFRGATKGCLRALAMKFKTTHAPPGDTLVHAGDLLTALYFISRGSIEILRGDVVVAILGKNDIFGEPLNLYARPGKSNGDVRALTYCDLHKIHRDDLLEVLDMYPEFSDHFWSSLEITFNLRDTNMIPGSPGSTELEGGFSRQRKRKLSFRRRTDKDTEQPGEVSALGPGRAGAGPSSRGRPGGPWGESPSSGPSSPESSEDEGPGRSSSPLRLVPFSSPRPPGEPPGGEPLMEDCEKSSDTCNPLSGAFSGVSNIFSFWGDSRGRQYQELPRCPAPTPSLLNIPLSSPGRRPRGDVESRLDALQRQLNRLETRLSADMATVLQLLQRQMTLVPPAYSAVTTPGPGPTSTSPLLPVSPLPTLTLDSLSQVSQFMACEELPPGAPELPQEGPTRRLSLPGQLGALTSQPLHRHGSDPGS
row,Compound,"activation (rescue from dofetilide block), less the hit threshold"
1,CCN1CCN(C(=O)c2ccc(CN(c3ccc(C)c(C)c3)S(C)(=O)=O)cc2)CC1,-6.12%
2,N#Cc1cccc(CN2CCC(=O)N(CCO)CC2)c1,1.97%
3,Cc1cc(Cl)ccc1NNC(=O)c1snnc1C,-9.34%
4,CSc1cccc(NC(=S)N(C(C)C)C(C)c2ccccn2)c1 (centres undefined),-10.5%
5,Nc1nc(-c2ccccc2)cc(-c2ccccc2)n1,-6.21%
6,CC1(C)Cc2cccc(OCC(=O)NCc3ccccc3)c2O1,-7.06%
7,Cc1cc(C)c2c(=O)[nH]c(SCC(=O)Nc3ccc(Br)cc3)nc2n1,-11.1%
8,S=C(Cc1ccc(Cl)cc1)N1CCOCC1,-11.3%
9,O=P(O)(CP(=O)(c1ccccc1)c1ccccc1)c1ccccc1O,6.37% (active)
10,CCOc1ccc(N=C2NC(=O)S/C2=C\c2ccc(O)cc2)cc1,-4.52%
11,CCCN(C(=O)CSc1nnnn1C)c1c(N)n(Cc2ccccc2)c(=O)[nH]c1=O,-7.93%
12,O=P(O)(CP(=O)(c1ccccc1)c1ccccc1)c1ccccc1,-3.04%
13,CC1CCN(C(=S)NC2CC3CCC2C3)CC1 (centres undefined),-8.02%
14,CCCc1nc2sc3c(c2c(=O)n1NC(=O)CCCl)CCCC3,-1.21%
15,CCN(CC)c1ccc(C(=O)c2cnc(/N=C/N(C)C)s2)cc1,-22%
16,NC1=NN(c2cccc(C(=O)O)c2)C(=O)C1,-7.19%
17,O=[N+]([O-])c1ccc(N2CCN(c3ccc(F)cc3)CC2)cn1,-4.38%
18,CC(C)c1ccc2c(c1)c(SC(C)(C)C)c(CC(C)(C)C(=O)O)n2Cc1ccc(Cl)cc1,26.6% (active)
19,O=C(CN1CCN(S(=O)(=O)c2cc(Cl)ccc2Cl)CC1)c1ccc(O)c(O)c1,-1.99%
20,O=C(Cn1ccc2cc(S(=O)(=O)N3CCCC3)ccc21)NCc1ccccc1,-5.85%
21,Cc1cccc(NC(=O)NC(=S)NC(=O)c2ccccc2)c1,-0.76%
22,Cc1cccc(NC(=S)NC(=O)c2ccc(Br)o2)c1,17.4% (active)
23,CCOC(=O)c1c(NC(=S)NC)sc2c1CCCC2,28.9% (active)
24,Cc1ccc(/C=N/NC(=O)c2cc3ccccc3cc2O)o1,41.5% (active)
25,COc1ccc(C23NCCN2C(=O)c2ccccc23)cc1 (centres undefined),-7.58%

row,Compound,"activation (rescue from dofetilide block), less the hit threshold"
1,O=C(Cn1c(=O)sc2ccccc21)Nc1nc2c(s1)CCCC2,-3.68%
2,C=Cn1cc[n+](CC(=O)c2ccc(OC)c(OC)c2)c1,-13.3%
3,COc1ccccc1N1CCN(c2ccc([N+](=O)[O-])nc2)CC1,-22%
4,Cc1ccc(NC(=S)NC2CCCC2)cc1,4.71% (active)
5,O=C(NCc1ccccn1)c1c(O)c2c([nH]c1=O)CCCC2,-0.66%
6,COc1ccc(CNS(=O)(=O)c2cc(-c3cc(C)no3)ccc2C(C)C)cc1,-6.05%
7,O=C(CN(CC1CCCO1)C(=O)CNS(=O)(=O)c1ccccc1)NCc1ccccc1 (centres undefined),-7.03%
8,Cc1cc(NC(=O)CSc2nc3cc(Cl)ccc3c(=O)n2Cc2ccco2)no1,6.67% (active)
9,CCOC(=O)c1c(NC(=O)C2(C)Cc3ccccc3C(=O)O2)sc2c1CCCC2 (centres undefined),-5.83%
10,N#Cc1c(-c2ccc(F)cc2)cc(C2CC2)nc1SCC(=O)c1cccs1,8.07% (active)
11,CCOC(=O)C1CCN(c2c(Nc3cc(C)cc(C)c3)c(=O)c2=O)CC1,-11.1%
12,CN(CCc1cn[nH]c1)C(=O)CC1C(=O)NCCN1Cc1cccc(Oc2ccccc2)c1 (centres undefined),-5.68%
13,Cc1ccc2nc(-c3ccncc3)cc(C(=O)Nc3ccc4c(c3)OCCO4)c2c1,6.28% (active)
14,O=C1CCN(CCc2ccccc2)CCN1CCOc1ccccc1,-5.23%
15,Cc1cccc(C)c1NC(=O)CS(=O)CC(=O)N1CCN(c2ccccc2)CC1 (centres undefined),-5.6%
16,CC1(C)Cc2cccc(OCC(N)=O)c2O1,-3.71%
17,O=c1c2cc(Br)ccc2nc(-c2cccc(Cl)c2)n1O,59% (active)
18,CCOc1ccc(CCN2C(=O)c3cccnc3C2=O)cc1OCC,-5.29%
19,Cc1ccc(NNC(=O)c2c(F)cccc2Cl)cc1Cl,-7.77%
20,COc1cc(C(=O)Nn2c(O)c(C3=c4ccccc4=NC3=O)sc2=S)ccc1O,-14.6%
21,CCN(CC)CCCNC(=O)c1c(O)c2cc(F)cc3c2n(c1=O)C(C)CC3 (centres undefined),-2.1%
22,CCCCn1c(=S)[nH]c2ncccc2c1=O,-2.34%
23,COc1cc(OC)cc(/C(N)=N/O)c1,-15.6%
24,Cc1nn(-c2cc(Cl)ccc2N)c(=O)c2ccccc12,7.47% (active)
